Screens: PubChem, Broad Institute
Only a selection was taken, and hits are over-represented in it overall.
IDE exosite inh: displaces the probe from the exo-site of human IDE. z-score at 20 µM. P14735. 17,000 compounds, 6.3% hits. purified IDE, FL-6b probe fluorescence polarization; hits give low values;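 active = z-score of -3 or lower, meaning strong loss of probe binding signal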;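 note: His-tagged human IDE residues 42-1019 made in E. coli with 30 nM FL-6b probe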
Each line names hits and unclear results; the compound was inactive in the other large screens; ! = not active in a repeat.

COc1ccccc1CN1C[C@@H]2N[C@H](C1)C2c1ccc(-c2ccccc2OC)cc1 (some centres not stated)	IDE exosite inh -10.1
O=C(c1ccncc1)N1CC(=O)N2[C@H](C1)[C@@H](c1ccc(/C=C/c3ccccc3)cc1)[C@@H]2CO	IDE exosite inh -6
COc1ccccc1-c1ccc([C@H]2[C@H]3CN(C(=O)c4cccnc4)CCCCN3[C@H]2CO)cc1	none
O=C1CN(Cc2ccccc2)C[C@@H]2[C@H](c3ccc(-c4ccccc4)cc3)[C@H](CO)N12	none
CO[C@H]1CN(C)C(=O)c2cccc(C#N)c2OCC[C@@H]2CC[C@H](OC)[C@@H](CN(C)C(=O)[C@H]1C)O2	none
O=C(C1CCOCC1)N1CC(=O)N2[C@H](CO)[C@@H](c3ccc(-c4ccccc4F)cc3)[C@H]2C1	none
O=C(NCC[C@@H]1CC[C@H](NS(=O)(=O)c2ccc(F)cc2)[C@@H](CO)O1)c1ccc2c(c1)OCO2	none
CO[C@H]1CN(C)C(=O)c2cc(NC(=O)c3cnccn3)ccc2OC[C@@H](C)NC[C@H]1C	none
Cc1cccc(-c2ccc([C@@H]3[C@H]4CN(C(=O)c5cccnc5)CCCCN4[C@H]3CO)cc2)c1	IDE exosite inh -15
COc1ccccc1-c1ccc([C@@H]2[C@H](CO)N3CCCCN(C(=O)c4ccncc4)C[C@@H]23)cc1	IDE exosite inh -13
CN(C)CC#Cc1ccc([C@H]2[C@H](CO)N3CCCCN(C(=O)Nc4ccccc4F)C[C@@H]23)cc1	none
CN1c2ccc(-c3cccc(C#N)c3)cc2[C@@H]2[C@@H](CCN2C(=O)CN2CCOCC2)[C@H]1CO	none
COc1cccc(-c2ccc([C@H]3[C@H](CO)N4CCCCN(C(=O)c5ccc6c(c5)OCO6)C[C@@H]34)cc2)c1	none
N#C[C@@H]1[C@H](c2ccc(C3=CCCC3)cc2)[C@H](CO)N1C(=O)C1CCOCC1	none
O=C(NC[C@H]1N[C@H](CO)[C@@H]1c1ccccc1)c1ccccc1F	none
O=C(c1ccccc1F)N1CC(=O)N2[C@H](C1)[C@@H](c1ccc(-c3ccccc3)cc1)[C@@H]2CO	IDE exosite inh -3.2
COc1cc(CN2CC3(CCN(S(=O)(=O)c4cn(C)cn4)CC3)c3c(n(C)c4cc(OC)ccc34)[C@H]2CO)cc(OC)c1	none
CN(C)C(=O)c1cccc(-c2ccc(C3[C@H]4CNC[C@@H]3N4Cc3cc(F)ccc3F)cc2)c1 (some centres not stated)	none
COc1ccccc1CN1C[C@@H]2N[C@H](C1)C2c1ccc(-c2ccc(C(=O)N(C)C)cc2)cc1 (some centres not stated)	none
O=C(O)C[C@@H]1C=C[C@H](NC(=O)Nc2cc(F)ccc2F)[C@@H](CO)O1	none
O=C(Nc1ccccc1)N1CCCCN2[C@H](CO)[C@@H](c3ccc(C#Cc4ccccc4)cc3)[C@H]2C1	none
N#C[C@@H]1[C@@H](c2ccccc2C2=CCCC2)[C@H](CO)N1C(=O)NC1CCCCC1	none
N#Cc1cccc(-c2ccc3c(c2)[C@H]2[C@H](CCN2C(=O)CN2CCOCC2)[C@H](CO)N3)c1	none
CO[C@H]1CC[C@H]2CCN(C)C(=O)[C@H](C)N(C)C(=O)c3cccc(C#N)c3OC[C@H]1O2	none
Cc1ccccc1-c1ccc([C@H]2[C@H](CO)N3C(=O)CN(C(=O)NC4CCCC4)C[C@@H]23)cc1	IDE exosite inh -21
CN1CCCCN2[C@@H](CO)[C@@H](c3ccc(C#Cc4ccccc4F)cc3)[C@@H]2C1	IDE exosite inh -5
CCC(=O)N1CCCCN2[C@H](CO)[C@H](c3ccc(C#Cc4ccccc4)cc3)[C@H]2C1	IDE exosite inh -4.7
CCCC#Cc1ccc([C@@H]2[C@@H](CO)N3CCCCN(S(C)(=O)=O)C[C@@H]23)cc1	none
CCC(=O)N1[C@H](C#N)[C@H](c2ccccc2-c2cccc(C)c2)[C@@H]1CO	none
O=C(CN1CCOCC1)N1CCCCN2[C@@H](CO)[C@H](c3ccc(C#Cc4ccccc4F)cc3)[C@@H]2C1	IDE exosite inh -9
COc1ccc2c3c(n(C)c2c1)[C@@H](CO)N(C(=O)Cc1ccccc1)CC31CN(C)C1	none
COc1ccc(C[C@@H]2CCn3cc(nn3)COC[C@@H](C)NC2=O)cc1	none
COc1ccc(C#Cc2ccc([C@H]3[C@@H](CO)N4C(=O)CN(C(=O)c5ccccc5)C[C@H]34)cc2)cc1	none
COc1cccc(-c2ccc([C@H]3[C@@H](CO)N4CCCCN(C(=O)c5ccc(F)cc5)C[C@H]34)cc2)c1	IDE exosite inh -3.3
COCC#Cc1ccc([C@H]2[C@@H](CO)N3CCCCN(Cc4ccncc4)C[C@H]23)cc1	none
COc1ccccc1NC(=O)N1CCCCN2[C@@H](CO)[C@H](c3ccc(C#Cc4ccccc4)cc3)[C@@H]2C1	none
COCC(=O)N1CC(=O)N2[C@H](CO)[C@H](c3ccc(C#CCc4ccccc4)cc3)[C@H]2C1	none
COc1ccc([C@@H]2CC=CC[C@@H](C)Oc3ccccc3C(=O)N(C)[C@@H](C(C)C)C(=O)N2)c(OC)c1 (mixture of isomers)	none
